The record followed here is PubChem BioAssay AID430 (Sanford-Burnham Center for Chemical Genomics, 2006).

Screen size: about 63,000 compounds; about 1,100 (1.7%) were called active. The sample as a whole holds a higher share of actives than the screen did. Results with a measured potency or affinity are listed apart. Unmarked numbers belong to inactive results. Rule as the data show it: active = cytotoxicity above about 50%; inactive = the rest.

The assay can be described thus: HPDE-C7 pancreatic duct cell viability loss – fluorescence, HTS (AID 430).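 Also: cells exposed to compound for 48 hours before viability readout; 0% = vehicle and 100% = reference cytotoxic drug.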 The following applies: HPDE-C7 pancreatic duct cells viability, at 10 µM, active compounds read high.
As for `N#CC1=C(N)Oc2cc(O)ccc2C1c1ccccc1` (centres undefined), the cytotoxicity was -11.3%.

With `COCC(C)NC(=O)c1cc(-c2cccc(OC)c2)on1` (centres undefined), the cytotoxicity is -3.6%.

As to `O=S(=O)(NCCC1=CCCCC1)c1cccc2nsnc12`, the cytotoxicity is -4.7%.

With `CCOC(=O)c1sc(NC(=O)CSc2nc3c(cc2C#N)CCCCCC3)c(C#N)c1C`, the cytotoxicity was 79.6% (active).

On to `CCCOc1ccccc1C1CC(=O)Nc2cc3c(cc21)OCO3` (centres undefined), for which the cytotoxicity was 54.1% (active).

For `CC1CCC(C(=O)NC(C(=O)NCCN2CCC(C)CC2)C(C)C)CC1` (centres undefined), the cytotoxicity is -16.7%.

For the compound `CC(C)CCNC(=O)CN(CCN1CCOCC1)C(=O)Cn1nnc(-c2ccc(F)cc2)n1`, the cytotoxicity was 4.5%.

As for `CN1CCN(S(=O)(=O)c2ccc3c4c(cccc24)C(=O)N3)CC1`, the cytotoxicity was 5.6%.

`COc1ccc(-n2c3c(cc(C(=O)Nc4ccc5c(c4)C(=O)NC5=O)c2=O)C(=O)CCC3)cc1`: the cytotoxicity was 58.8% (active).

On to `CC(=O)Nc1sc(N)nc1-c1ccccc1`, for which the cytotoxicity is 3.9%.

Take `COC(=O)C1=C(C)NC(C)=C(C(=O)OC)C1c1ccc(OC(=O)c2ccco2)cc1`: the cytotoxicity was -0.4%.

`O=C(c1cc2sccc2n1Cc1ccccc1)N1CCc2ccccc21`: the cytotoxicity is 9.3%.

For `COc1cc(C2C(C#N)=C(C)NC3=C2C(=O)c2ccccc23)cc(OC)c1OC` (centres undefined), the cytotoxicity is 76.3% (active).

Take `O=C(Cc1ccc2c(c1)OCCO2)c1c(O)cc(O)cc1O`: the cytotoxicity is 60.9% (active).

As to `CC(=O)C1=C(C)NC(SCC(=O)c2ccc(Cl)cc2Cl)=C(C#N)C1c1ccco1` (centres undefined), the cytotoxicity is 40.9%.

On to `CCOc1ccc(C2N(c3ccc(OC)cc3)C(=O)C3CCCN32)cc1OC` (centres undefined), for which the cytotoxicity was 2.1%.

Turning to `COc1ccc(N(C)C(=O)Nc2ccc3c(c2)nnn3C)cc1`, the cytotoxicity was -17.6%.

On to `c1ccc2oc(NC3=NCN(CC4CCCO4)CN3)nc2c1` (centres undefined), for which the cytotoxicity was -19.3%.

For the compound `O=C(CSc1nc2ccccc2c(=O)n1CCC(=O)N1CCCCC1)NCc1ccccc1`, the cytotoxicity is -24.2%.

Turning to `CCCCC(=O)O[C@]1(C(=O)CO)CC[C@H]2[C@@H]3CCC4=CC(=O)CC[C@]4(C)[C@H]3[C@@H](O)C[C@@]21C`, the cytotoxicity is 8.3%.

For the compound `CCCCC(=O)Nc1nc(C)c(C(C)=O)s1`, the cytotoxicity was -0.6%.

For `CSCCC(NC(=O)c1cc(CC(C)C)oc1C)C(=O)O` (centres undefined), the cytotoxicity was -17.8%.

As to `c1ccc2c(c1)oc1c(N3CCN(Cc4ccc5c(c4)OCO5)CC3)ncnc12`, the cytotoxicity was 8.4%.

With `Cc1cc(C)cc(N2C(=O)C3C4C=CC(C4)C3C2=O)c1` (centres undefined), the cytotoxicity is -5.5%.

For the compound `COc1ccc(Nc2cc(=O)n(C3CCCCC3)c(=O)[nH]2)c(OC)c1`, the cytotoxicity is -11.4%.

For the compound `COc1cccc(C(=O)c2sc(NC(C)C)nc2N)c1`, the cytotoxicity is 70.8% (active).

Regarding `Cc1ccccc1Cn1ccc(NC(=O)c2cc3nc(-c4ccco4)cc(C(F)(F)F)n3n2)n1`, the cytotoxicity is 53% (active).

For the compound `COc1ccc(OC)c(NC(=O)c2cc(-c3cc(Cl)ccc3O)n[nH]2)c1`, the cytotoxicity was 12.2%.

In the case of `O=C(Nc1cccc2ccccc12)N1CCN(c2ccccc2)CC1`, the cytotoxicity is 15.2%.

Take `O=C(Cc1ccc(Cl)cc1)Nc1ccc(N2CCN(C(=O)c3ccco3)CC2)c(Cl)c1`: the cytotoxicity was 19.6%.

In the case of `CC1CCc2nc(NC(=O)c3ccco3)sc2C1` (centres undefined), the cytotoxicity is -13.6%.

As for `COc1ccc(C(C)=O)cc1COC(=O)c1c(C)noc1C`, the cytotoxicity was 7.1%.

Turning to `Cc1ccc(SCc2cn3c(C)csc3n2)cc1`, the cytotoxicity was -10.2%.

Regarding `CC(=O)Oc1ccc2cc(-c3nc4ccccc4n3C)c(=O)oc2c1`, the cytotoxicity is 4.2%.

As to `CCCCCn1c(CN2CCN(Cc3ccccc3)CC2)nc2c1c(=O)[nH]c(=O)n2C`, the cytotoxicity is 0%.

`CCn1c(=O)cc(OCC(=O)N2CCCC2)c2ccccc21`: the cytotoxicity is -3%.

For `COc1cc(C(=O)N2CCN(c3ccc(C)cc3C)CC2)cc(OC)c1OC`, the cytotoxicity is 53.4% (active).

Consider `CN1CCCN(C(c2ccccc2)c2ccc(Cl)cc2)CC1` (centres undefined), for which the cytotoxicity is 12.4%.

Turning to `Cc1cc(C(C)(C)C)oc1C(=O)N1CCN(C(=O)c2oc(C(C)(C)C)cc2C)CC1`, the cytotoxicity was 4%.

Consider `CC(=O)Nc1ccc(C(=O)CSc2nc3ccccc3n2CC(=O)N2CCCC2)cc1`, for which the cytotoxicity was 5%.

In the case of `CCc1nc2ccccc2c(NC(=O)CN2CCC(C)CC2)c1C`, the cytotoxicity was 8.8%.

As to `CCCOC(=O)CSC1=C(C#N)C(c2ccc3c(c2)OCO3)CC(=O)N1` (centres undefined), the cytotoxicity is 65.3% (active).

On to `CCOC(=O)N1CCC(NC(=O)CC(NS(=O)(=O)c2ccc(Cl)cc2)c2ccco2)CC1` (centres undefined), for which the cytotoxicity was -6.1%.

Turning to `O=S1(=O)C=C(Sc2nnc(-c3ccccc3)o2)c2ccccc21`, the cytotoxicity is 47.8%.

Regarding `CC(C)C(NC(=O)OCc1ccccc1)C(=O)NCC(=O)OC(C)(C)C` (centres undefined), the cytotoxicity is 5.4%.

On to `CCOC(=O)c1ccc(N2C(=O)C(C)=C(C)C2=O)cc1`, for which the cytotoxicity is -4.6%.

With `COc1cc(C2C(C(=O)c3ccc(C)o3)=C(O)C(=O)N2c2cc(C)on2)ccc1O` (centres undefined), the cytotoxicity was -0.7%.

For the compound `COc1ccc2c(c1)[nH]c1c(=O)n(CCN3CCCC3)cnc12`, the cytotoxicity is -19.4%.

As for `O=C(Nc1nnc(-c2cccs2)o1)c1ccco1`, the cytotoxicity was -23%.

Turning to `Cc1cnc(NC(=O)CSc2ncc(-c3ccccc3)n2Cc2ccco2)s1`, the cytotoxicity was -1%.

Take `O=C(NC1CCCCC1)c1ccc(Cn2cc(Br)cn2)o1`: the cytotoxicity is -6.8%.

`Cn1cccc1Cc1nnc(SCC(=O)Nc2ccc(F)cc2)n1-c1ccc(F)cc1`: the cytotoxicity is -3.8%.

Take `C1CCc2c(nc3nnnn3c2N2CCOCC2)C1`: the cytotoxicity is -9.2%.

For `Cc1c(NC(=O)c2ccc3c(c2)OCO3)cccc1-c1nc2ccccc2o1`, the cytotoxicity was -9.8%.

`COc1ccc(C2C(C(C)=O)=C(O)C(=O)N2C)c(OC)c1` (centres undefined): the cytotoxicity is 6.1%.

On to `COc1cc(OC)cc(C(=O)NC2CCN(Cc3nnnn3Cc3cccs3)CC2)c1`, for which the cytotoxicity was -7.1%.

As for `Cc1nnc(SCc2cc(=O)[nH]c(Nc3nc(C)c4ccccc4n3)n2)s1`, the cytotoxicity is -0.8%.

With `CS(=O)(=O)Nc1cccc2cccnc12`, the cytotoxicity was 6.6%.

As to `COC(=O)c1cccc(S(=O)(=O)N2CCN(c3nc4ccccc4s3)CC2)c1`, the cytotoxicity is -5.4%.

For `Fc1ccc(C2=Nn3c(nnc3-c3n[nH]c4c3CCC4)SC2)cc1`, the cytotoxicity is 0.5%.

For `CCC(=O)Oc1ccc(-c2nc(-c3cccnc3)no2)cc1`, the cytotoxicity was -4.4%.

In the case of `CCCc1[nH]nc2c1C(c1ccccc1OC)C(C#N)=C(N)O2` (centres undefined), the cytotoxicity was 4.9%.

`Cn1c(N2CCN(c3ccccn3)CC2)nc2c1c(=O)n(Cc1ccccc1Cl)c(=O)n2C`: the cytotoxicity is -12.8%.

As for `Cn1nc(C(=O)Nc2ccc(S(=O)(=O)N3CCCCC3)cc2)ccc1=O`, the cytotoxicity is -4.3%.

For `CCc1ccc(CCC(=O)Nc2sc3c(c2C#N)CCCC3)o1`, the cytotoxicity is 72% (active).

On to `O=c1[nH]c(-c2ccc(Cl)cc2)nc2c1cnn2-c1ccccc1`, for which the cytotoxicity is 3.6%.

For the compound `COc1ccc(CNC(=O)C2CCCN2S(=O)(=O)c2ccc(C)cc2)cc1` (centres undefined), the cytotoxicity is 9.7%.

In the case of `O=C(O)CCC(=O)N1CCc2cc(S(=O)(=O)N3CCN(c4ccc(F)cc4)CC3)ccc21`, the cytotoxicity is 3.1%.

Take `CSc1ncc(Cl)c(C(=O)Nc2ccc(S(=O)(=O)N3CCOCC3)cc2)n1`: the cytotoxicity is 7.9%.

As for `COc1ccc(N2C(=O)CCC(C(=O)c3ccccc3)=C2C)cc1`, the cytotoxicity is -2.2%.

Regarding `CCOC(=O)c1[nH]c(C)c(C(=O)N2CCN(C(=O)c3ccco3)CC2)c1C`, the cytotoxicity was -21.3%.

As to `Cc1ccc2cc(CN(Cc3ccc(F)cc3)Cc3nnnn3C3CCCC3)c(=O)[nH]c2c1`, the cytotoxicity was 23.4%.

As for `Cc1oc(C(=O)O)cc1CSc1nnc(-c2ccccc2)n1C`, the cytotoxicity was -2.3%.

Take `O=C(NCc1ccco1)C(c1ccncc1)N(CCC1=CCCCC1)C(=O)Cn1nnc2ccccc21` (centres undefined): the cytotoxicity is 1.6%.

For the compound `CC(=O)Nc1ccc(S(=O)(=O)N2CCSC2c2ccc(C)cc2)cc1` (centres undefined), the cytotoxicity was 0.6%.

As to `COC(=O)c1ccc(N2C(=O)CC(NCc3ccccc3)C2=O)cc1` (centres undefined), the cytotoxicity is -3%.

For the compound `Cc1ccc(C)c(NC(=O)CCn2nc(C)cc2C)c1`, the cytotoxicity is -17.9%.

Take `COc1cccc(-c2nnc(NC(C)=O)o2)c1`: the cytotoxicity is 7.6%.

Turning to `CC(=O)Nc1ccc(S(=O)(=O)c2ccc(N)cc2)cc1`, the cytotoxicity was -11%.

`O=C(CN1CCN(c2ccccc2)CC1)Nc1cccc(C(F)(F)F)c1`: the cytotoxicity was -4.7%.

With `CN(C)c1ccc(C2C=C(c3ccc(Cl)cc3OC(F)F)Nc3ncnn32)cc1` (centres undefined), the cytotoxicity was 52.1% (active).

With `COC(=O)c1ccc(Sc2ccc(C)cc2)c(N)c1`, the cytotoxicity is 9.4%.

With `Cn1c(N)c(C(=O)COC(=O)c2ccc3c(c2)OCCO3)c(=O)n(C)c1=O`, the cytotoxicity is -1.5%.

For the compound `CC(=O)Nc1ccc(S(=O)(=O)N2CCN(c3cccc(C)c3C)CC2)cc1`, the cytotoxicity is 54.3% (active).

As to `CC(C)(C)c1ccc(-c2nc(C#N)c(NCc3ccncc3)o2)cc1`, the cytotoxicity was 54.6% (active).

As to `COC(=O)Cc1cc(=O)[nH]c(/N=C(/NC(=O)c2ccccc2)Nc2ccccc2C)n1`, the cytotoxicity is 2.1%.

On to `Cn1cc(/C=N/n2cnc3scc(-c4ccc(Cl)cc4)c3c2=O)c2ccccc21`, for which the cytotoxicity is 89.3% (active).

Regarding `Cc1ccc2[nH]c(=O)c(CN(CCc3ccccc3)C(=O)N3CCOCC3)cc2c1`, the cytotoxicity was 5.9%.

In the case of `COC(=O)c1ccc(C(=O)Nc2ccc(N)cc2N)cc1`, the cytotoxicity is -13.9%.

With `CC1(C)Cc2c(c(N3CCCC3)nc3sc4c(N5CCN(CCO)CC5)ncnc4c23)CO1`, the cytotoxicity is 60.5% (active).

On to `Cc1ccccc1Cn1ccc(NC(=O)c2cnn3c(C(F)(F)F)cc(-c4ccco4)nc23)n1`, for which the cytotoxicity was 37.2%.

Take `O=c1cc(-c2ccccc2)c2ccccc2[nH]1`: the cytotoxicity was -20.9%.

Take `Cn1c(=O)cc(SCC(=O)NCc2ccco2)c2ccccc21`: the cytotoxicity is -4.4%.

Turning to `CCOC(=O)c1ccc(NC(=O)CN2CCc3ccccc3C2)cc1`, the cytotoxicity is 57.6% (active).

As to `COc1ccccc1-c1nnc(NC(=O)c2ccccc2F)o1`, the cytotoxicity is 4.8%.

As for `CCNc1c2c3c(cccc3n(C)c1=O)C(=O)c1ccccc1-2`, the cytotoxicity was 53.8% (active).

For `CC(=O)Nc1cccc(NC(=O)CSc2nnc(Cc3cccn3C)n2-c2ccc(F)cc2)c1`, the cytotoxicity was -6.9%.

`CCOC(=O)c1c(C)oc2c1c(C(c1cccnc1)N1CCN(C)CC1)c(O)c1ccccc12` (centres undefined): the cytotoxicity was 112% (active).

As for `CCOC(=O)c1ccc2nc(NC(=O)C(C)C)sc2c1`, the cytotoxicity was -3.3%.
